# Values without a mark were called inactive. Inconclusive results are not listed. Active and inactive are the calls of the source. Unless noted, calls follow the shape of the dose curve; as a rule, active = well fitted curve in either direction with a large enough effect (not every such curve was filed as active); inconclusive = small, poorly fitted or top-dose-only effect, or another doubt; inactive = flat fitted curve, though single readings scatter.
# Key:
# [1] = biological target: Cytochrome P450 1A2 (Homo sapiens) (UniProt P05177); assay: p450-cyp1a2 (AID 410; calls by dose curve; also: potency is read from the fitted curve at half-maximal effect)
# Outline: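 Human CYP1A2 (20nM) demethylated Luciferin-ME at its Km (100uM) in 100mM KPO4. After 10 min compound preincubation, NADPH regeneration ran the reaction 60 min at room temperature. Luciferin was read by luminescence, normalized to 57 uM furafylline.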
# [2] = biological target: Glucocorticoid receptor (Homo sapiens) (UniProt P04150); assay: GR-GFP Redistribution (AID 450;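 active = compounds whose dose series gives a full or clear partial fitted curve of increased nuclear translocation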; also: potency is read from the fitted curve at half-maximal effect); conditions: U2OS GR-GFP nuclear translocation, laser cytometry, 2 h
# [3] = biological target: Glucocorticoid receptor (Homo sapiens) (UniProt P04150); assay: GR-EFC Redistribution (AID 451; calls by dose curve; also: potency is read from the fitted curve at half-maximal effect); conditions: CHO-K1 GR-EFC translocation, beta-gal luminescence, 2 h
# Outline: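 CHO-K1 cells expressing nuclear EA and GR-ED fragments of b-gal; compounds titrated up to 46 uM final, 2 h at 37 C. GR nuclear translocation read as complemented b-gal luminescence after 1 h RT detection.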
# [4] = biological target: Mitogen-activated protein kinase 10 (Mus musculus) (UniProt Q61831); assay: JNK3 AlphaScreen Assay (AID 530);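 also: kinase came from lysate of stimulated human HepG2 cells; signal reports phosphorylation of biotinylated GST-cJun 1-79 at Ser73 with 10 µM ATP; % is scaled to controls: 0 for no effect and ±100 for the full control effect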
# Outline: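 qHTS format: compounds tested as titrations against IL-1beta/TNF-alpha-activated HepG2 lysate JNK3 with biotin-GST-cJun substrate and 10 uM ATP at room temperature. Loss of anti-phospho-cJun AlphaScreen signal indicates inhibition.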
# [5] = biological target: 3',5'-cyclic-AMP phosphodiesterase 4B (Homo sapiens) (UniProt Q07343); assay: qHTS Assay for Inhibitors of PDE-IV (AID 607; active = well fitted activation curve with a large enough effect in the main read-out, with a control signal flat, not every such curve was filed as active; also: % of control where 0% means no effect)
# Outline: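 Live HEK293 cells with a modified cyclic nucleotide-gated (CNG) channel report intracellular cAMP via membrane-potential dye fluorescence (ex 535/em 590 nm). Endogenous PDE-IV was targeted. Compounds were tested at up to 22.9 uM final; RO 20-1724 100 uM served as control.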
# [6] = biological target: Cytochrome P450 2C9 (Homo sapiens) (UniProt P11712); assay: qHTS Assay for Inhibitors and Substrates of Cytochrome P450 2C9 (AID 883; active = well fitted curve in the direction sought with a large enough effect; an effect the other way counts as inactive or inconclusive; also: potency is read from the fitted curve at half-maximal effect; nearly all actives have a fitted effect of over 60% in size)
# Outline: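 Human CYP2C9 (10nM) with Luciferin-H at 100uM (its KM) in 25mM KPO4; compound preincubated 10 min at 37C, then NADPH regeneration for 60 min at 37C. Luciferin read by luminescence after detection reagent; normalized to 57uM sulphaphenazole as full inhibition.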
# [7] = biological target: Cytochrome P450 2C19 (Homo sapiens) (UniProt P33261); assay: qHTS Assay for Inhibitors and Substrates of Cytochrome P450 2C19 (AID 899; active = well fitted curve in the direction sought with a large enough effect; an effect the other way counts as inactive or inconclusive; also: potency is read from the fitted curve at half-maximal effect; nearly all actives have a fitted effect of over 60% in size)
# Outline: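 5 nM human CYP2C19 with 10uM Luciferin-H EGE (at KM) in 50mM KPO4, compound preincubated 10 min at 37C, then NADPH regeneration for 60 min at 37C. Luciferin read by luminescence after detection reagent; normalized to 57uM ketoconazole as full inhibition.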
# [8] = AP1 Signaling Pathway (AID 357); conditions: ME-180 AP-1-bla reporter, EGF-induced, beta-lactamase ratio, 5 h; at 7.69 µM (top of the series) unless noted;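 also: ME-180 reporter cells stimulated with EGF at its EC50 level; % is scaled to controls: 0 for no effect and ±100 for the full control effect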
# Outline: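 In this screen, ME-180 cells in Opti-MEM with 0.5% dialyzed FBS received EC50 EGF and compound titrations for 5 h. AP-1 reporter beta-lactamase was detected via CCF4 ratio, giving AC50 for positive and negative modulators.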
# [9] = NFAT Signaling Pathway (AID 444); conditions: Jurkat NFAT-bla M1, carbachol, beta-lactamase ratio, 5 h; at 7.69 µM (top of the series) unless noted;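 also: carbachol stimulus at about its EC50 of 1 µM final; % is scaled to controls: 0 for no effect and ±100 for the full control effect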
# Outline: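 Jurkat cells with NFAT-driven β-lactamase reporter and co-expressed M1 receptor, stimulated with carbachol (final 1 uM, ~EC50), compound titration, 5 h at 37 °C. CCF4 loaded 1 h at RT; 460/530 nm ratio gave %activity and AC50.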
# [10] = Stat Signaling Pathway (AID 446); conditions: ME-180 SIE beta-lactamase reporter, IL-6 stimulated, 5 h; at 7.69 µM (top of the series) unless noted;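 also: ME-180 cervical cancer cells given 40 pM IL-6 alongside compound; SIE-controlled beta-lactamase reporter measured as 460/530 nm FRET emission ratio; % is scaled to controls: 0 for no effect and ±100 for the full control effect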
# Outline: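 IL-6/STAT signaling read in ME-180 cells via an SIE beta-lactamase reporter. Stimulus was 40 pM IL-6 (its AC50) for 5 hrs, so both activation and inhibition register.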
# [11] = biological target: Guanine nucleotide-binding protein G(i) subunit alpha-1 (Homo sapiens) (UniProt P63096); assay: qHTS Assay for Inhibitors of RGS12 GoLoco Motif Activity (Green Fluorophore) (AID 879; active = well fitted curve in the direction sought with a large enough effect; an effect the other way counts as inactive or inconclusive;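 also: 0% = labeled peptide with Gαi1 and full inhibition = labeled peptide alone without protein; negative values mean loss of peptide binding seen as reduced polarization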)
# Outline: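 Fluorescence polarization assay: 50 nM Gαi1 with 10 nM FITC-labeled RGS12 GoLoco peptide in 10 mM Tris pH 7.5, 150 mM NaCl, 0.1 mM GDP, 0.05% NP40, 10 min at room temperature with compound.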
# [12] = biological target: Cytochrome P450 3A4 (Homo sapiens) (UniProt P08684); assay: qHTS Assay for Activators of Cytochrome P450 3A4 (AID 885; active = well fitted curve in the direction sought with a large enough effect; an effect the other way counts as inactive or inconclusive; also: nearly all actives have a fitted effect of over 65% in size)
# Outline: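 Quantitative HTS format: compounds preincubated with 20nM human CYP3A4 and Luciferin-PPXE substrate at KM, reaction started by NADPH regeneration, stopped after 60 min, luciferase luminescence read 20 min later.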
# [13] = qHTS Assay for Identification of Small Molecule Antagonists for NFkB Signaling Pathway (AID 895; active = well fitted inhibition curve with a large enough effect in the signal ratio, with a control signal flat, not every such curve was filed as active; the % refers to the signal ratio; also: % is scaled to controls: 0 for no effect and ±100 for the full control effect)
# Outline: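 ME-180 NFkB-bla cells (beta-lactamase under NFkB response element), plated overnight, treated with compound then 10 pM TNF alpha (about EC50) for 5 hrs at 37 C. LiveBLAzer FRET read at 460/530 nm emission, 405 nm excitation.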
# [14] = qHTS Assay for Identification of Small Molecule Agonists for Thrombopoietin (TPO) Signaling Pathway (AID 917; active = well fitted curve in the direction sought with a large enough effect; an effect the other way counts as inactive or inconclusive; also: % is scaled to controls: 0 for no effect and ±100 for the full control effect)
# Outline: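 Murine Ba/F3 cells stably expressing human TPO receptor and a Glycoprotein IIb promoter–luciferase reporter were IL-3-starved overnight, then treated with compounds plus TPO (26 pM final, its EC50) for 24 hrs at 37 C; luminescence was read.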
# [15] = biological target: Pyruvate kinase (Leishmania mexicana) (UniProt Q27686); assay: qHTS Validation Assay for Inhibitors of Leishmania Mexicana Pyruvate Kinase (AID 945; active = well fitted curve in the direction sought with a large enough effect; an effect the other way counts as inactive or inconclusive;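 also: 0% = DMSO only neutral control wells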)
# Outline: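 The enzyme is a highly purified E451W mutant of LmPYK used at 0.2 nM. It converts 0.5 mM PEP and 0.1 mM ADP over 1 h at room temperature; product ATP is quantified by luciferase luminescence relative to DMSO controls.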
# [16] = biological target: Pyruvate kinase PKM (Homo sapiens) (UniProt P14618); assay: qHTS Assay for Activators of Human Muscle Pyruvate Kinase (AID 954; active = well fitted curve in the direction sought with a large enough effect, not every such curve was filed as active;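 also: 0% = uninhibited enzyme and -100% = no enzyme or full thiadiazolimine inhibition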)
# Outline: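 Enzyme was run at intermediate activity so both inhibitors and activators could be detected. ATP formed from ADP and PEP by 0.1 nM human PKM2 during a 1 h room-temperature incubation was quantified by coupled luciferase luminescence.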
# [17] = biological target: Alpha-galactosidase (Coffea arabica) (UniProt Q42656); assay: Counterscreen for Glucocerebrosidase Inhibitors: qHTS Assay for Coffee Bean alpha-Galactosidase at pH 4.5 (AID 957; active = well fitted curve in the direction sought with a large enough effect; an effect the other way counts as inactive or inconclusive;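 also: plate controls were enzyme alone for no effect and no enzyme for full effect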)
# Outline: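 Green coffee bean enzyme (2 nM final) was incubated with compounds (0.7 nM to 77 uM) and 4-methylumbelliferyl alpha-D-galactopyranoside (80 uM final) in 50 mM citric acid, 0.005% Tween-20, pH 4.5, 20 min at room temperature; AC50 from Hill fits.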
# [18] = biological target: Alpha-galactosidase A (Homo sapiens) (UniProt P06280); assay: Counterscreen for Glucocerebrosidase Inhibitors: qHTS Assay for Human alpha-Galactosidase at pH 4.5 (AID 992; active = well fitted curve in the direction sought with a large enough effect; an effect the other way counts as inactive or inconclusive; also: 0% is about no effect)
# Outline: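 Read-out is 4-methylumbelliferone fluorescence (365 nm excitation, 440 nm emission) after a pH 10 NaOH/glycine stop. Reactions held 2 nM enzyme and 80 uM substrate at pH 4.5 for 20 min at room temperature.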
# [19] = biological target: alpha-glucosidase (Oryza sativa, rice) (UniProt Q653V4); assay: Counterscreen for Glucocerebrosidase Inhibitors: qHTS Assay for Rice alpha-Glucosidase at pH 5.0 (AID 997; active = well fitted curve in the direction sought with a large enough effect; an effect the other way counts as inactive or inconclusive;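 also: 0% = full activity with enzyme and -100% = basal without enzyme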)
# Outline: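 Rice alpha-glucosidase (4 nM final) with 400 uM 4-methylumbelliferyl-alpha-D-glucopyranoside in citrate buffer pH 5.0, 20 min at room temperature, stopped at pH 10; fluorescence 365/440 nm, compounds 0.7 nM–77 uM, AC50 from Hill fits.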
# [20] = biological target: Alpha-galactosidase (Coffea arabica) (UniProt Q42656); assay: Counterscreen for Glucocerebrosidase Inhibitors: qHTS Assay for Coffee Bean alpha-Galactosidase at pH 5.9 (AID 998; active = well fitted curve in the direction sought with a large enough effect; an effect the other way counts as inactive or inconclusive;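 also: plate controls were uninhibited enzyme for no effect and no-enzyme basal signal for full effect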)
# Outline: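 Green coffee bean enzyme (2 nM) with 4-methylumbelliferyl alpha-D-galactopyranoside (80 uM) in 50 mM citric acid, 0.005% Tween-20, pH 5.9, 20 min at room temperature; compounds 0.7 nM–77 uM. Stopped at pH 10, fluorescence Ex365/Em440; Hill-fit AC50.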
# [21] = biological target: Cytochrome P450 2D6 (Homo sapiens) (UniProt P10635); assay: qHTS Assay for Inhibitors and Substrates of Cytochrome P450 2D6 (AID 891; active = well fitted curve in the direction sought with a large enough effect; an effect the other way counts as inactive or inconclusive; also: potency is read from the fitted curve at half-maximal effect; nearly all actives have a fitted effect of over 60% in size)
# Outline: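 Human CYP2D6 (5 nM) with 30 uM Luciferin-ME EGE (at Km) in 100 mM KPO4, compound preincubated 10 min, then NADPH regeneration system for 60 min at room temperature. Luciferin read by luminescence; normalized to 1.43 uM quinidine.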
# Sequence of 3',5'-cyclic-AMP phosphodiesterase 4B (Homo sapiens) (Q07343 whole entry, looked up): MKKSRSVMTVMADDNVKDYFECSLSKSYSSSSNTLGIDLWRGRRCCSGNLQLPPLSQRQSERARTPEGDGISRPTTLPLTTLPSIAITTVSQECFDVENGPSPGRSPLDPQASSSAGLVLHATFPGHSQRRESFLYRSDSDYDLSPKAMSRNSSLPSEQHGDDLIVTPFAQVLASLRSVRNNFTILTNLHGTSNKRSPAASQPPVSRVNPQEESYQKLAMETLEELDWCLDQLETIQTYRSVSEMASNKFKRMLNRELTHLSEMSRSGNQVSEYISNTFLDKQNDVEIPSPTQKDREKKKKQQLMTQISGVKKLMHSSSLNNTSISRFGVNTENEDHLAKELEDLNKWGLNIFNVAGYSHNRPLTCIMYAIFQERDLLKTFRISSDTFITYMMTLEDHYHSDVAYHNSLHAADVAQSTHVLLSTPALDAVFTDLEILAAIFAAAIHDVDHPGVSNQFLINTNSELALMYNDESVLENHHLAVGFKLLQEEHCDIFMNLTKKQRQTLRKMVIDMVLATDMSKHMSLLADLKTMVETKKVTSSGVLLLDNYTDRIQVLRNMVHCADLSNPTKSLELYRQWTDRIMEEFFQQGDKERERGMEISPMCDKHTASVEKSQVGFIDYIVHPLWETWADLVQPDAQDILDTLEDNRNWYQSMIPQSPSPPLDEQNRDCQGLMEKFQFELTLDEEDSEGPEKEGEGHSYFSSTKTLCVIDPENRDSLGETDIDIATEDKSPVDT
# Sequence of Glucocorticoid receptor (Homo sapiens) (P04150 whole entry, looked up, the tested form may be a part): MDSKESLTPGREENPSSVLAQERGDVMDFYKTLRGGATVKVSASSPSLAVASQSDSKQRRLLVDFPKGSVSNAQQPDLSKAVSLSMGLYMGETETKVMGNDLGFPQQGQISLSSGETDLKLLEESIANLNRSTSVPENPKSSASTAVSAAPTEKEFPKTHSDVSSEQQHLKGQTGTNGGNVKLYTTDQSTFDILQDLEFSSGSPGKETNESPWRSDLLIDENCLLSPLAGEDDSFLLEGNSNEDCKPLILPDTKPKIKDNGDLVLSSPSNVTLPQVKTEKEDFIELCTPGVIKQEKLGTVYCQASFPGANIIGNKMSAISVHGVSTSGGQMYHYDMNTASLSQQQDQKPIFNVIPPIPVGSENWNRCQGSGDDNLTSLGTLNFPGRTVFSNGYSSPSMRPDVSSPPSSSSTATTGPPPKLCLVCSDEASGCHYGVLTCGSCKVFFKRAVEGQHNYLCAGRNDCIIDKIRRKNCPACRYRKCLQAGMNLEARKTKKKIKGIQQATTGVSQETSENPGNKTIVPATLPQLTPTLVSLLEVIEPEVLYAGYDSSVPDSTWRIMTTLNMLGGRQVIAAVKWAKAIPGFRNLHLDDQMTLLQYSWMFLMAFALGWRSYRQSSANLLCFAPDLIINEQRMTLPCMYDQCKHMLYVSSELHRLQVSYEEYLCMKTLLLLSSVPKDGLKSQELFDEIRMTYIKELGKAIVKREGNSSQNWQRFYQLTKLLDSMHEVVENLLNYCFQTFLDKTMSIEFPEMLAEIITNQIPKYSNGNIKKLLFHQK
# Sequence of Alpha-galactosidase (Coffea arabica) (Q42656 whole entry, looked up): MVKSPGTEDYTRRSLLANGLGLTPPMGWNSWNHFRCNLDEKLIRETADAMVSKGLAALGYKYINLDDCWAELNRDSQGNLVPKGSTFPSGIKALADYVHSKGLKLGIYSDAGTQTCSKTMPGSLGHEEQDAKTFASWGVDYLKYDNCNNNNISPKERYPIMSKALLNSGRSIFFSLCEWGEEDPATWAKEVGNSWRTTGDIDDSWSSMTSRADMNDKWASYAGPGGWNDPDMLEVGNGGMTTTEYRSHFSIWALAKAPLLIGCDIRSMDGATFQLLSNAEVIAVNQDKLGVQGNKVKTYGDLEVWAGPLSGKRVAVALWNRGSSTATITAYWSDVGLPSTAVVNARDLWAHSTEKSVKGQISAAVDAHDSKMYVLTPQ
# Sequence of Cytochrome P450 2C19 (Homo sapiens) (P33261 whole entry, looked up): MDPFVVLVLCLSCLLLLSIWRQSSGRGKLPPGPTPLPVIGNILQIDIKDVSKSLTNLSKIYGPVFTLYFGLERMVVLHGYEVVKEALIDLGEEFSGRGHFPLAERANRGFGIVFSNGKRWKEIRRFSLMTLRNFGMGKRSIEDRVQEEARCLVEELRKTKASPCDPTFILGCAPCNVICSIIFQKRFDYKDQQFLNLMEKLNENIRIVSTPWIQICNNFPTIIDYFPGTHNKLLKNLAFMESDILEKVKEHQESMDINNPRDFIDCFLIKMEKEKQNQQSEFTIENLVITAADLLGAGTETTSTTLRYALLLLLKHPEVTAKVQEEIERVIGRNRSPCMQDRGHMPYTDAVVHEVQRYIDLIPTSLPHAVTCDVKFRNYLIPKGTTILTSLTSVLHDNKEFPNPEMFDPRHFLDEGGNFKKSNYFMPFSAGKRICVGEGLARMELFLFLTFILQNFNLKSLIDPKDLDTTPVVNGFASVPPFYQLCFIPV
# Sequence of Alpha-galactosidase A (Homo sapiens) (P06280 whole entry, looked up): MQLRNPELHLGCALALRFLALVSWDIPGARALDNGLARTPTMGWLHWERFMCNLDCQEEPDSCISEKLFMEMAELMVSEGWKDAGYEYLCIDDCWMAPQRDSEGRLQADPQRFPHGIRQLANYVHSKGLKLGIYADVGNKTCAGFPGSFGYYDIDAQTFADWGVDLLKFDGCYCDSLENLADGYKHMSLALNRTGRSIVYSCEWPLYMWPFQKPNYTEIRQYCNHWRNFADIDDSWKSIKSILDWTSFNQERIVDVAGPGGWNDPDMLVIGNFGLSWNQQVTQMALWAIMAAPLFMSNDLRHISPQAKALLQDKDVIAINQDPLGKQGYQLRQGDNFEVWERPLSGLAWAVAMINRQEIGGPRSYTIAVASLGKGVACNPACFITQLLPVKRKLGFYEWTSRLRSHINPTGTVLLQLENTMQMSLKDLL
# Sequence of Cytochrome P450 2D6 (Homo sapiens) (P10635 whole entry, looked up): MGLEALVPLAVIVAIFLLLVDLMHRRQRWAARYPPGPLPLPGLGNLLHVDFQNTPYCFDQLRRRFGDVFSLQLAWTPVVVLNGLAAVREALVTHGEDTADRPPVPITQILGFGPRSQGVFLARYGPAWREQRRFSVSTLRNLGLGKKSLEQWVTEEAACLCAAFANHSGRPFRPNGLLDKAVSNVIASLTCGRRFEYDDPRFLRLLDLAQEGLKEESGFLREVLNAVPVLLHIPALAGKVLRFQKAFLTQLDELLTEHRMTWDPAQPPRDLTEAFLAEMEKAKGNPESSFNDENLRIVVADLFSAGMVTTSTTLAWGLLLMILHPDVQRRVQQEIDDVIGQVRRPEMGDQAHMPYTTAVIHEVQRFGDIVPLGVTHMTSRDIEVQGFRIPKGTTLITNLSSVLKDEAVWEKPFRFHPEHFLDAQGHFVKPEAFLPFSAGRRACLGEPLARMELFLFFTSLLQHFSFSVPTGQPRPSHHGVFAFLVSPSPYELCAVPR
# Sequence of Cytochrome P450 2C9 (Homo sapiens) (P11712 whole entry, looked up): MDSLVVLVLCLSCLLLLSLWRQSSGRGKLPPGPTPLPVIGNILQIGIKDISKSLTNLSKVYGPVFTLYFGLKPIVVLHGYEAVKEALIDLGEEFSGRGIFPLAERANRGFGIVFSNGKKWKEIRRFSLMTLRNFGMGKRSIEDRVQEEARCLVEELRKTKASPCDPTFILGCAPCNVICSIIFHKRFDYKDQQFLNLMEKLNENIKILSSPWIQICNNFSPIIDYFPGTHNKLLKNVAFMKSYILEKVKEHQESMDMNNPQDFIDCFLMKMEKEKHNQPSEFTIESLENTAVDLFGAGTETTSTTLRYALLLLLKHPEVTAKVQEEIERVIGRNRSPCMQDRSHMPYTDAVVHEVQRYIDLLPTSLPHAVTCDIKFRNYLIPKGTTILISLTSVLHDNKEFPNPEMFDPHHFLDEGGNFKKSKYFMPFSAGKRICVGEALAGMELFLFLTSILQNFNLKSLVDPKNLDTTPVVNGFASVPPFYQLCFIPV
# Sequence of Cytochrome P450 3A4 (Homo sapiens) (P08684 whole entry, looked up): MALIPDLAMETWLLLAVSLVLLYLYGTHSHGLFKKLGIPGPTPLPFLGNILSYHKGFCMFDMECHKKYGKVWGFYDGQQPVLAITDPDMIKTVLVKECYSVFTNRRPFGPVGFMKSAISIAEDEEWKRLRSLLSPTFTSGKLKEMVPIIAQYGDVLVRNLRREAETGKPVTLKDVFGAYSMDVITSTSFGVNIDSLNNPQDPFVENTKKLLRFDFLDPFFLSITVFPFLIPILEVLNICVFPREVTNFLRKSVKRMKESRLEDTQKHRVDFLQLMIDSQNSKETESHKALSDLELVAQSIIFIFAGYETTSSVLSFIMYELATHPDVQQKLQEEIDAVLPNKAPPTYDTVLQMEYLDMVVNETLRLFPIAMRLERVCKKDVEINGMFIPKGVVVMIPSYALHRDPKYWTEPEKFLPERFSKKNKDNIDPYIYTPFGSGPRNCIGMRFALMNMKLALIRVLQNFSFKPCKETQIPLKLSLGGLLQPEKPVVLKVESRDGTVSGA
# Sequence of Pyruvate kinase PKM (Homo sapiens) (P14618 whole entry, looked up): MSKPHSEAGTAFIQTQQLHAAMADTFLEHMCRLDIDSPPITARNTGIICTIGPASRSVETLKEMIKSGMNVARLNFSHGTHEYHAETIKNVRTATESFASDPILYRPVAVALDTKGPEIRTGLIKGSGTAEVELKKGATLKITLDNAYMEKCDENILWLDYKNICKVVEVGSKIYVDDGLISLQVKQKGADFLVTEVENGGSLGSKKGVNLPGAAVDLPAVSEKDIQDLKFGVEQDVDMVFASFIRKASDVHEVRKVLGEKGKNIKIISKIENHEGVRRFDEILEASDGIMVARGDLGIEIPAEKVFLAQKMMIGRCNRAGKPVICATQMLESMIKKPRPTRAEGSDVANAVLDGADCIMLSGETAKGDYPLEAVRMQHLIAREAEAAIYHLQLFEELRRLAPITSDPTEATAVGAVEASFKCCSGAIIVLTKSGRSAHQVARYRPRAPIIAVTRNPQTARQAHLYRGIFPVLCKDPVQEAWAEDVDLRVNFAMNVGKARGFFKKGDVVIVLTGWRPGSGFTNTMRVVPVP
smiles,measurement,setting,value
Cc1ccc(NC(=[OH+])c2cc3ccccc3cc2O)c(C)c1.Cc1ccc(NC(=[OH+])c2cc3ccccc3cc2O)c(C)c1.[Ni],Potency,[1],0.251 µM (active)
same,Potency,[2],> 46 µM
same,Potency,[3],> 9.22 µM
same,"activity change, negative = inhibition",[4],1.02% [at 11.4 µM]
same,outcome,[5],inactive
same,Potency,[6],3.16 µM (active)
same,Potency,[7],2 µM (active)
O=S(=O)(Nc1nccs1)c1ccc([As](=O)(O)O)cc1,"activity change, negative = inhibition",[8],4.77%
same,"activity change, negative = inhibition",[9],8.49%
same,"activity, negative = inhibition",[10],10.3%
same,Potency,[3],> 9.22 µM
same,"activity change, negative = inhibition",[4],2.72% [at 11.4 µM]
same,outcome,[5],inactive
C[N+]1(C)CCc2cc3c(cc2[C@@H]1[C@@H]1OC(=O)c2c1ccc1c2OCO1)OCO3,"activity change, negative = inhibition",[8],-3.72% [at 38 µM]
same,"activity change, negative = inhibition",[9],-11.8% [at 38 µM]
same,"activity, negative = inhibition",[10],13.3% [at 38 µM]
same,Potency,[2],> 46 µM
same,Potency,[3],> 46 µM
same,outcome,[5],inactive
same,outcome,[11],inactive
same,Potency,[12],inactive
same,Potency,[13],inactive
same,outcome,[14],inactive
same,outcome,[15],inactive
same,outcome,[16],inactive
same,outcome,[17],inactive
same,outcome,[18],inactive
same,outcome,[19],inactive
same,outcome,[20],inactive
COc1ccc(C[C@@H](N)c2ccc(OC)cc2)cc1,"activity change, negative = inhibition",[8],-1.85%
same,"activity change, negative = inhibition",[9],3.98%
same,"activity, negative = inhibition",[10],-0.344%
same,Potency,[2],> 46 µM
same,Potency,[3],> 9.22 µM
same,"activity change, negative = inhibition",[4],3.37% [at 11.4 µM]
same,outcome,[5],inactive
same,Potency,[21],0.631 µM (active)
FC(F)(F)c1nc2ccc(SSc3ccc4nc(C(F)(F)F)[nH]c4c3)cc2[nH]1,"activity change, negative = inhibition",[8],-1.24%
same,"activity, negative = inhibition",[10],-6.22%
same,Potency,[2],> 46 µM
same,Potency,[3],> 9.22 µM
same,"activity change, negative = inhibition",[4],12.4% [at 11.4 µM]
same,outcome,[5],inactive
same,Potency,[7],5.01 µM (active)

# — PubChem BioAssay (NCATS)
